Data published in PubChem BioAssay AID2685 (National Center for Advancing Translational Sciences (NCATS), 2010).
Among all 320,000 compounds or so, about 2,100 (0.66%) were called active. Not shown: some 53% with an inconclusive outcome. This is one part of a sample in which actives are shown more often than they occur. Calls follow the shape of the dose curve; as a rule, active = well fitted inhibition curve with a large enough effect in the signal ratio, with a control signal flat (not every such curve was filed as active); inconclusive = small, poorly fitted or top-dose-only effect, or effect the other way, or a change in a side signal; inactive = flat fitted curve, though single readings scatter; the % refers to the signal ratio.
Potency is read from the fitted curve at half-maximal effect.

Experiment: qHTS Assay for Lipid Storage Modulators in Drosophila S3 Cells;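 as to cell number change: cells counted by Cell Tracker Red CMTPX staining in the red channel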
Conditions: BODIPY lipid droplet fluorescence, 18-24 h, cells fed with added oleic acid; cell number change: measured here: cell count max response; series mostly up to 46.1 µM
Outline: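 Laser-scanning cytometry quantifies lipid droplet accumulation (500–530 nm total intensity; droplet/cell object ratio) in oleic acid-fed (400 uM added) Drosophila S3 cells treated with a concentration series. 20 uM Triacsin C defined 100% inhibition.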
For CC(C)(C)OC(=O)N1CCC[C@H]1c1nnc(SCc2ccccc2)o1, the Potency was “inactive” and the cell number change was 10.4%.
With CCOC(=O)c1c(NC(=O)c2ccc(C)cc2)sc2c1CC(C)(C)NC2(C)C the Potency was “inactive” and the cell number change was -1.96%.
With Cc1ccc(-n2nc3c(=O)n(CC(=O)NCCc4ccc(Cl)cc4)nc(C)c3c2C)cc1 the Potency was “inactive” and the cell number change was -10.8%.
In the case of c1ccc(Cc2ccc(OCCn3ccnc3)cc2)cc1, the Potency is reported as 3.66 µM (active) and the cell number change is reported as -8.07%.
For CCOc1ccccc1NS(=O)(=O)c1ccc2c(c1)n(C)c(=O)c(=O)n2C, the Potency was “inactive” and the cell number change was -6.25%.
In the case of O=c1c(Cl)c2oc3ccccc3nc-2c2ccccc12, the Potency is reported as 11.6 µM (active) and the cell number change is reported as 13.2%.
With Cc1cc(CN2CCC(N3CCC(C(=O)NC4CC4)CC3)CC2)cc(C)c1O the Potency was “inactive” and the cell number change was -10.6%.
In the case of O=C(O)c1ccc(NS(=O)(=O)c2ccc(N3CCCC3)c([N+](=O)[O-])c2)cc1, the Potency is reported as “inactive” and the cell number change is reported as 8.51%.
For CCCCC(=O)Nc1ccc(C(=O)N2CCN(C)CC2)cc1, the Potency was “inactive”.
With Cc1ccccc1S(=O)(=O)Oc1ccccc1C(=O)Oc1ccccc1 the Potency was “inactive” and the cell number change was -11.7%.
In the case of CN(C(=O)c1cccnc1)c1nnc(-c2cccnc2)s1, the Potency is reported as “inactive” and the cell number change is reported as -7.8%.
For COc1cccc(N2CCN(C(C)C(=O)NC34CC5CC(CC(C5)C3)C4)CC2)c1 (centres undefined), the Potency was 1.3 µM (active) and the cell number change was -27.6%.
In the case of CCC(CC)C(=O)NCCc1cc2ccc(C)c(C)c2[nH]c1=O, the Potency is reported as “inactive”.
With COCC1CCN(C(=O)c2ccc(OC)c(OC3CCN(C(C)C)CC3)c2)CC1 the Potency was “inactive” and the cell number change was 13.3%.
For COc1ccc(CCNS(=O)(=O)c2ccc(Cl)cc2)cc1OC, the Potency was 1.64 µM (active) and the cell number change was -15.3%.
For CC1(C)C([N+](=O)[O-])C(c2ccc(F)cc2)NC(c2ccc(F)cc2)C1[N+](=O)[O-] (centres undefined), the Potency was “inactive” and the cell number change was 2.48%.
In the case of COc1ccc(NC(C)=O)cc1S(=O)(=O)Nc1ccc(OCc2ccccc2)cc1, the Potency is reported as “inactive” and the cell number change is reported as -6.41%.
With CCOc1ccc(S(=O)(=O)NCCc2cn3ccccc3n2)cc1 the Potency was “inactive” and the cell number change was 6.49%.
In the case of CN1C(=S)SC(C)(C)C1NO (centres undefined), the Potency is reported as “inactive” and the cell number change is reported as 1.23%.
In the case of CN(C)c1nc(NCc2ccccc2)nc(N/N=C/c2ccc(Cl)cc2Cl)n1, the Potency is reported as “inactive” and the cell number change is reported as -26.7%.
With CC(C)CCn1c(=O)c2sccc2n2c(CCCC(=O)N3CCC(N4CCCCC4)CC3)nnc12 the Potency was “inactive”.
In the case of CCOC(=O)c1nn(-c2ccc(C)c(C)c2)c(=O)c(C#N)c1C, the Potency is reported as “inactive” and the cell number change is reported as -19.4%.
With COc1ccccc1NC(=O)CCCNC(=O)Cn1cnc2sc(C)c(C)c2c1=O the Potency was “inactive” and the cell number change was 9.46%.
With CCCCc1ccc(NC(=O)CSc2nc(=O)n(CCN3CCOCC3)c3c2CCC3)cc1 the Potency was “inactive” and the cell number change was 7.1%.
For CCOCCCNC(=O)C1CCCN(S(=O)(=O)c2cccc3nsnc23)C1 (centres undefined), the Potency was “inactive” and the cell number change was -2.02%.
With O=C(CN(Cc1ccccc1)C(=O)CCC(=O)Nc1ccccn1)NCc1ccc(F)cc1 the Potency was “inactive” and the cell number change was 7.92%.
For CCOC(=O)c1ccc(N(CC(=O)NC2CCCCC2)C(=O)CNC(=O)c2ccco2)cc1, the Potency was “inactive” and the cell number change was 11.2%.
For CCCc1cc(C(=O)Nc2cccc([N+](=O)[O-])c2)cs1, the Potency was 20 µM (active) and the cell number change was 24.5%.
With O=C(Nc1ccccc1F)C(=O)c1cn(CC(=O)N2CCCCC2)c2ccccc12 the Potency was “inactive” and the cell number change was -5.77%.
For CCS(=O)(=O)c1ccc2c(c1)NC(=O)C(CCO)O2 (centres undefined), the Potency was “inactive” and the cell number change was 7.6%.
In the case of COc1ccc(NC(=O)/C(C#N)=C/c2cccnc2)c(OC)c1, the Potency is reported as “inactive” and the cell number change is reported as -14.9%.
In the case of CCn1c(=O)n(CC)c2cc(N3CCCC3)c(NC(=O)c3ccc(C)cc3)cc21, the Potency is reported as “inactive” and the cell number change is reported as -23.8%.
In the case of CCOC(=O)/C(=C\c1cccc(O)c1)c1nc2sc(C)c(C)c2c(=O)[nH]1, the Potency is reported as 20.6 µM (active) and the cell number change is reported as -21.1%.
With O=C(CSc1ccc(Cl)cc1)Nc1cccc(-c2nc3ncccc3o2)c1 the Potency was 1.3 µM (active) and the cell number change was -12.7%.
With CCCn1c(SCC(=O)Nc2ccc(NC(C)=O)cc2)nc2c1c(=O)n(C)c(=O)n2C the Potency was “inactive” and the cell number change was 7.69%.
With CCOc1ccc(NC(=NCc2ccc3c(c2)OCO3)SC2CC(=O)N(c3ccc(OCC)cc3)C2=O)cc1 (centres undefined) the Potency was “inactive” and the cell number change was 1.82%.
For O=C1NC(=O)N(Cc2ccccc2F)C1=O, the Potency was “inactive” and the cell number change was 21.6%.
For CSc1ccc(S(=O)(=O)Nc2c(C)cccc2C)cc1, the Potency was “inactive” and the cell number change was 1.28%.
For NC(=O)C1CCN(c2ccc(C(F)(F)F)cc2[N+](=O)[O-])CC1, the Potency was “inactive”.
For COc1ccc2c(c1)C(=O)N(c1ccc(C)cc1)C(=O)C2, the Potency was “inactive” and the cell number change was 11.1%.
In the case of CC(=O)c1ccc(OCCCC(=O)Nc2cccc(S(=O)(=O)N3CCCCC3)c2)cc1, the Potency is reported as “inactive” and the cell number change is reported as -10.4%.
For Cn1cc(S(=O)(=O)N2CCOCC2)cc1C(=O)Nc1ccc(Cl)cc1, the Potency was “inactive” and the cell number change was 5.48%.
With CCOC(=O)C(C)(C)N(Cc1cccc(C)c1)S(=O)(=O)c1ccc(Cl)c([N+](=O)[O-])c1 the Potency was 16.4 µM (active) and the cell number change was -21.7%.
For O=C1/C(=C/c2ccccc2F)SC(=S)N1CC(=O)N1CCCCC1c1cccnc1 (centres undefined), the Potency was 7.31 µM (active) and the cell number change was -0.951%.
With CCC1(CC)Cc2ccccc2C(C2=C(O)CC(C)(C)CC2=O)=N1 the Potency was “inactive” and the cell number change was 0.769%.
In the case of CCc1cc2c(=O)c(-c3nc4ccccc4n3C)c(C)oc2c(CN2CCOCC2)c1O, the Potency is reported as “inactive”.
In the case of O=C1CCCN1c1ccc(C(=O)N(Cc2nnc(-c3ccccc3Cl)o2)C2CC2)cc1, the Potency is reported as “inactive” and the cell number change is reported as -25.6%.
